Laboratory results as given in PubChem BioAssay (Tox21).
Several values for one entry are separate records, joined by “and”; a condition that tells them apart may be missing. Identical values can stand only once. Records with an inconclusive call do not appear. Where a call stands in place of a potency, no number is given. Activity calls are given as the source filed them. Unless noted, calls come from the whole dose curve; as a rule, active = well fitted curve in the direction sought with a large enough effect in the repeat runs; inconclusive = weak or mixed curves; inactive = no such curve, though single readings can be large; an effect the other way counts as inactive or inconclusive.

Experiments:
[1] = qHTS assay to identify small molecule antagonists of the peroxisome proliferator-activated receptor delta (PPARd) signaling pathway - cell viability counter screen (AID 743213); note: nearly all actives have a fitted effect of over 50% in size; note: potency is the fitted concentration of half-maximal effect
Outline: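 Viability counter-screen, qHTS format: PPARd-bla HEK293H, L165041 300 nM final, 17 h compound exposure at 37 C, CellTiter-Glo luminescence after 30 min RT.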

[2] = qHTS assay to identify small molecule agonists of the farnesoid-X-receptor (FXR) signaling pathway - cell viability counter screen (AID 743218); note: nearly all actives have a fitted effect of over 45% in size; note: potency is the fitted concentration of half-maximal effect
Outline: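 In GeneBLAzer FXR-UAS-bla HEK 293T cells, compounds act for 16 h at 37 C. Cell viability is then scored in the reporter wells by CellTiter-Glo, 30 min at RT, luminescence.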

[3] = qHTS assay to identify small molecule antagonists of the farnesoid-X-receptor (FXR) signaling pathway - cell viability counter screen (AID 743221; active = well fitted cell-killing curve with a large enough effect in the repeat runs, not every such curve was filed as active; note: nearly all actives have a fitted effect of over 50% in size; note: potency is the fitted concentration of half-maximal effect)
Outline: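 Multiplexed counter screen: viability of FXR-bla HEK 293T cells under agonist stimulation by chenodeoxycholic acid (50 uM, final) and test compound for 16 h at 37 C, measured by CellTiter-Glo luminescence in the reporter wells.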

[4] = qHTS assay to identify small molecule agonists of the vitamin D receptor (VDR) signaling pathway - cell viability counter screen (AID 743224); note: nearly all actives have a fitted effect of over 50% in size; note: potency is the fitted concentration of half-maximal effect
Outline: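 VDR-bla cell line, quantitative HTS format; 16 h compound incubation (37C, 5% CO2); ATP-based CellTiter-Glo luminescence measured in the reporter assay wells.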

[5] = qHTS assay to identify small molecule antagonists of the vitamin D receptor (VDR) signaling pathway - cell viability counter screen (AID 743225); note: nearly all actives have a fitted effect of over 50% in size; note: potency is the fitted concentration of half-maximal effect
Outline: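 HEK293T VDR-bla; cpd + 1a,25-(OH)2D3 3 nM final, 16 h 37C/5% CO2; B/G FRET substrate 2 h RT; then CellTiter-Glo 30 min RT, luminescence.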

[6] = qHTS assay to identify small molecule agonists of the NFkB signaling pathway (AID 1159509; active = well fitted curve in the direction sought with a large enough effect in the signal ratio in the repeat runs, not every such curve was filed as active; the % refers to the signal ratio; note: series mostly up to about 61 µM)
Outline: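 ME-180 NFkB-bla, 2,000 cells/well, overnight plating; cpd pinned in DMSO, 5 h 37 C; B/G FRET substrate 1.5 h RT; ex 405, em 460/530 nm.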

[7] = qHTS assay to identify small molecule agonists of the endoplasmic reticulum stress response signaling pathway - cell viability counter screen (AID 1159517; calls by dose curve; note: nearly all actives have a fitted effect of over 50% in size; note: potency is the fitted concentration of half-maximal effect)
Outline: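 CellTiter-Glo was added to wells already read for beta-lactamase FRET, and luminescence was recorded 30 min later. Cells: ESRE-bla HeLa, 1,500 per well, compound exposure 5 hr at 37 C.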

[8] = qHTS assay to identify small molecule antagonists of the retinoid-related orphan receptor gamma (ROR-gamma) signaling pathway - cell viability counter screen (AID 1159520); note: nearly all actives have a fitted effect of over 50% in size; note: potency is the fitted concentration of half-maximal effect
Outline: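 Tet-on ROR gamma CHO cells (1,000/well) were plated 4 hr, given compounds in DMSO for 2 hr at 37 C, then induced with 1 uM final doxycycline for 16 hr. Viability was read as ATP by CellTiter-Glo luminescence after 30 min.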

[9] = target: Nuclear receptor ROR-gamma (Homo sapiens) (UniProt P51449); test: qHTS assay to identify small molecule antagonists of the retinoid-related orphan receptor gamma (ROR-gamma) signaling pathway (AID 1159521; note: nearly all actives have a fitted effect of over 50% in size; note: potency is the fitted concentration of half-maximal effect)
Outline: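 Cells were plated, rested 4 h at 37 C, exposed to compounds for 2 h, then given 1 uM final doxycycline hyclate to induce RORγ expression. After 16 h, ONE-Glo luminescence from the ROR response element reporter was measured.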

[10] = qHTS assay to identify small molecule agonists of the AP-1 signaling pathway - cell viability counter screen (AID 1159525; calls by dose curve; note: nearly all actives have a fitted effect of over 55% in size)
Outline: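 ME-180 AP-1-bla, 2500 cells/well, Opti-MEM + 0.5% dialyzed FBS; overnight 37 °C; cpd 15-pt titration, 5 h 37 °C; CellTiter-Glo 30 min RT; luminescence read; normalised to TOAB and DMSO controls.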

[11] = qHTS assay to identify small molecule agonists of the AP-1 signaling pathway (AID 1159526; calls by dose curve; note: potency is the fitted concentration of half-maximal effect)
[12] = qHTS assay to identify small molecule agonists of the peroxisome proliferator-activated receptor delta (PPARd) signaling pathway - cell viability counter screen (AID 743211); note: nearly all actives have a fitted effect of over 55% in size; note: potency is the fitted concentration of half-maximal effect
Outline: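 Counter screen for cytotoxicity run in parallel with the PPARd reporter screen. Beta-lactamase reporter HEK293H cells exposed to compounds 17 h; ATP-based CellTiter-Glo luminescence quantified viability.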

[13] = target: Peroxisome proliferator-activated receptor delta (Homo sapiens) (UniProt Q03181); test: qHTS assay to identify small molecule agonists of the peroxisome proliferator-activated receptor delta (PPARd) signaling pathway (AID 743212; calls by dose curve)
Peroxisome proliferator-activated receptor delta (Homo sapiens), sequence (Q03181 whole entry, looked up): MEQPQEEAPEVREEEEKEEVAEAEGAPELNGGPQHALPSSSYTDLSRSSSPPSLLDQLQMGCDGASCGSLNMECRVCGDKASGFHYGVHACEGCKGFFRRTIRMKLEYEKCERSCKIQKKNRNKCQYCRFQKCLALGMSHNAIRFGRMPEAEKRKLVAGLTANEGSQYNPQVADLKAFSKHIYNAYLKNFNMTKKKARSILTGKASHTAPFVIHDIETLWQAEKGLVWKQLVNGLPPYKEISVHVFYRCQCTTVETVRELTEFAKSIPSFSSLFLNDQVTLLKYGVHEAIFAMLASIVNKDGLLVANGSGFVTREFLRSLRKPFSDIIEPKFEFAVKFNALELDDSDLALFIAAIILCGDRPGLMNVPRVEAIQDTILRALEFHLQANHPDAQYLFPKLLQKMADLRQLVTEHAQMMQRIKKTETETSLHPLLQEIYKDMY
Outline: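 A PPARd-bla HEK293H line with beta-lactamase under an Upstream Activator Sequence is treated with compounds at 37 C. Substrate loading for 2 h at room temperature precedes the fluorescence measurement.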

[14] = target: Vitamin D3 receptor (Homo sapiens) (UniProt P11473); test: qHTS assay to identify small molecule antagonists of the vitamin D receptor (VDR) signaling pathway (AID 743223; active = well fitted inhibition curve with a large enough effect in the signal ratio in the repeat runs, not every such curve was filed as active; the % refers to the signal ratio)
Vitamin D3 receptor (Homo sapiens), sequence (P11473 whole entry, looked up): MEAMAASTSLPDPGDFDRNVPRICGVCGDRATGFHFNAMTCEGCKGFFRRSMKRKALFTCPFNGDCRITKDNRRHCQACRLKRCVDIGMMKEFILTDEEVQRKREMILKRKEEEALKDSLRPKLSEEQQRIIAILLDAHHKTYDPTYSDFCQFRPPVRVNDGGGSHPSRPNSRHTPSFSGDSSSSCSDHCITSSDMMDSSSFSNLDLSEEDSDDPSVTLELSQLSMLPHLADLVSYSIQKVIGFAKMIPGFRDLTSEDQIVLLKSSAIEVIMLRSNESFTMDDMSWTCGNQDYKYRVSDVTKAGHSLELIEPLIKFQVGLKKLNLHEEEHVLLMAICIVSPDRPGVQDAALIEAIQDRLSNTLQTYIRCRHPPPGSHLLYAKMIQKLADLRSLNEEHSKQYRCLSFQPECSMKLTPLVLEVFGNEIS
Outline: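 Cells carrying a VDR-driven beta-lactamase reporter (VDR-bla) were co-treated with compound and 3 nM final 1alpha,25-dihydroxyvitamin D3 for 16 h at 37C; reporter activity was measured as FRET substrate fluorescence after 2 h at room temperature.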

[15] = qHTS assay to identify small molecule agonists of the endoplasmic reticulum stress response signaling pathway (AID 1159516; active = well fitted activation curve with a large enough effect in the signal ratio in the repeat runs, not every such curve was filed as active; the % refers to the signal ratio)
Outline: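 ER stress element reporter (bla) in HeLa. 1,500 cells/well, overnight attachment; 5 hr compound; 2 hr RT substrate; dual-emission fluorescence.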

[16] = target: Peroxisome proliferator-activated receptor delta (Homo sapiens) (UniProt Q03181); test: qHTS assay to identify small molecule antagonists of the peroxisome proliferator-activated receptor delta (PPARd) signaling pathway (AID 743215; active = well fitted inhibition curve with a large enough effect in the signal ratio in the repeat runs, not every such curve was filed as active; the % refers to the signal ratio;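 note: cells stimulated with agonist L165041 at 300 nM final during compound exposure; series mostly up to about 62 µM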)
Outline: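 Antagonist-mode beta-lactamase reporter screen: HEK293H cells with UAS-bla under PPARd control, stimulated by 300 nM L165041 (final) alongside test compound for 17 h at 37 C, then FRET fluorescence after 2 h substrate incubation.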

[17] = target: Vitamin D3 receptor (Homo sapiens) (UniProt P11473); test: qHTS assay to identify small molecule agonists of the vitamin D receptor (VDR) signaling pathway (AID 743222; calls by dose curve)
Outline: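 Agonist activity measured in VDR-bla reporter cells. Exposure 16 h, 37C, 5% CO2; detection by B/G FRET substrate, 2 h RT.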

[18] = target: Bile acid receptor (Homo sapiens) (UniProt Q96RI1); test: qHTS assay to identify small molecule agonists of the farnesoid-X-receptor (FXR) signaling pathway (AID 743220; active = well fitted activation curve with a large enough effect in the signal ratio in the repeat runs, not every such curve was filed as active; the % refers to the signal ratio)
Bile acid receptor (Homo sapiens), sequence (Q96RI1 whole entry, looked up): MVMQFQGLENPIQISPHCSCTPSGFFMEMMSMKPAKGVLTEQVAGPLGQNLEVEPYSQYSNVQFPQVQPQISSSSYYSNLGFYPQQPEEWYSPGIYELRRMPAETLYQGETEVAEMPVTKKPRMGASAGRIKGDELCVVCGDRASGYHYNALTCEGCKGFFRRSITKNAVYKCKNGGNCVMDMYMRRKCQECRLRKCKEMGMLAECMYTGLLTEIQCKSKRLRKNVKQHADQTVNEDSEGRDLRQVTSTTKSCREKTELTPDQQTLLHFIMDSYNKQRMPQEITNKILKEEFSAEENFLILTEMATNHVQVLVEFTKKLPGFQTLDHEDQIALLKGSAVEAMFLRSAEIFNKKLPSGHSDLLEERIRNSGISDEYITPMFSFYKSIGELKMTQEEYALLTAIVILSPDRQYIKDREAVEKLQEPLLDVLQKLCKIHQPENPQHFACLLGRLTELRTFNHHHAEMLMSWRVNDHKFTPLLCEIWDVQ
Outline: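 Beta-lactamase reporter under UAS control in GeneBLAzer FXR HEK 293T cells (5000/well) measured with LiveBLAzer FRET substrate after 2 h at room temperature. Compound exposure lasted 16 h at 37C.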

[19] = target: Bile acid receptor (Homo sapiens) (UniProt Q96RI1); test: qHTS assay to identify small molecule antagonists of the farnesoid-X-receptor (FXR) signaling pathway (AID 743217; active = well fitted inhibition curve with a large enough effect in the signal ratio in the repeat runs, not every such curve was filed as active; the % refers to the signal ratio)
Outline: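 Beta-lactamase reporter under UAS control in HEK 293T cells; compound exposure 16 h at 37 °C in the presence of chenodeoxycholic acid (50 uM final); signal from B/G FRET substrate after 2 h at room temperature.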

Structure (SMILES)	Potency [1]	Potency [2]	Potency [3]	Potency [4]	Potency [5]	Potency [6]	Potency [7]	Potency [8]	Potency [9]	Potency [10]	Potency [11]	Potency [12]	Potency [13]	Potency [14]	Potency [15]	Potency [16]	Potency [17]	Potency [18]	Potency [19]
CCOC(=O)c1ccc(C#Cc2ccc3c(c2)C(C)(C)CCS3)nc1	inactive	inactive	inactive	inactive	inactive	inactive	inactive	inactive	inactive	inactive	inactive	–	–	–	–	–	–	–	–
Oc1cc2c(cc1O)[C@H]1c3ccc(O)c(O)c3OC[C@@]1(O)C2	inactive	–	inactive	inactive	inactive	inactive	inactive	inactive	13.9 µM (active)	inactive	inactive	inactive	inactive	–	–	–	–	–	–
CC1(CN2CCC(n3c(=O)[nH]c4ccccc43)CC2)OCc2ccccc2-n2cccc21 (stereo not given)	–	–	inactive	–	inactive	inactive	–	–	–	inactive	–	33.5 µM (active)	–	inactive	inactive	–	–	–	–
C=CC(C)(CCC=C(C)C)OC(=O)CC(C)C (stereo not given)	inactive	–	inactive	inactive	inactive	inactive	inactive	inactive	inactive	inactive	inactive	inactive	inactive	–	–	inactive	inactive	–	–
CN1C[C@H](C(=O)N[C@]2(C)O[C@@]3(O)[C@@H]4CCCN4C(=O)[C@H](Cc4ccccc4)N3C2=O)C[C@@H]2c3cccc4[nH]cc(c34)C[C@H]21	–	26.6 µM (active)	–	29.8 µM (active)	–	inactive	inactive	–	inactive	inactive	inactive	23.7 µM (active)	–	–	inactive	–	–	–	–
CC[N+](CC)(CCNC(=O)C(=O)NCC[N+](CC)(CC)Cc1ccccc1Cl)Cc1ccccc1Cl	inactive	inactive	inactive	inactive	inactive	inactive	inactive	inactive	inactive	–	inactive	inactive	inactive	–	–	–	–	–	–
O=C(O)c1cccc(-c2noc(-c3ccccc3F)n2)c1	inactive	–	11.9 µM (active)	inactive	–	inactive	–	inactive	–	–	inactive	–	–	–	inactive	–	inactive	–	–
C[C@@H]1CC(=O)NN=C1c1ccc(NN=C(C#N)C#N)cc1	inactive	–	inactive	inactive	inactive	inactive	inactive	2.98 µM (active) and 2.11 µM (active)	4.22 µM (active)	inactive	–	inactive	–	–	–	–	–	–	–
CN1CCCC(CC2c3ccccc3Sc3ccccc32)C1 (stereo not given)	26.6 µM (active)	13.3 µM (active)	–	26.6 µM (active)	21.3 µM (active)	inactive	inactive	–	–	–	16.9 µM (active)	29.8 µM (active)	–	–	inactive	–	–	inactive	–
CS(=O)(=O)c1ccc(-c2cn3ccccc3n2)cc1	–	–	inactive	29.8 µM (active)	–	inactive	23.9 µM (active)	–	–	–	–	29.8 µM (active)	inactive	inactive	inactive	inactive	–	–	–
Cc1ccc(Cl)c(Nc2ccccc2C(=O)O)c1Cl	inactive	inactive	inactive	inactive	inactive	inactive	inactive	inactive	–	inactive	inactive	inactive	–	–	–	–	–	inactive	inactive
